In the library only some 1.6% were active in any assay of this set; here they are far more common.
V-ATPase pH: regulators of yeast V-ATPase proton pumping, primary screen, pHLuorin cytosolic pH fluorescence. S. cerevisiae. 0.37% of 350,000 active. response, % at 10 µM; in the data active = response mostly above about 7.3%, no sharp cut-off; inactive = mostly below about 5.4%; note: actives read high
NPR1 activator: GC-A stimulated cGMP production enhancers – HEK293 GC-A cells, cGMP TR-FRET, EC30 ANP, primary screen. Atrial natriuretic peptide receptor 1 (Homo sapiens), P16066. 0% at EC30 ANP, 100% saturating ANP. activation, % at 10 µM. 0.14% of 370,000 active; in the data active = activation above about 40%
Rev-erbA mod: modulators of Rev-erb alpha DNA binding, primary screen, biochemical, FITC-DNA, fluorescence polarization, uHTS; activity, % at 10 µM; 0.79% of 370,000 active; Rev-erbα–FITC-DNA binding, 90 min; Nuclear receptor subfamily 1 group D member 1 (Homo sapiens), P20393;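 active = activity above about 14%, limit read from the data; passing the limit was not always enough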
GC-B act: human GC-B receptor activators, primary screen, HEK293 GC-B cells, cGMP TR-FRET, EC30 CNP; Atrial natriuretic peptide receptor 2 (Homo sapiens), P20594; activation, % at 10 µM; AID 1920062, 2024; 0% at EC30 CNP, 100% saturating CNP; 0.11% of 370,000 active;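 active = activation at 10 µM reaching about 35% in either raw or pattern-adjusted values, limit read from the data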
PG9 Ab binder: binders of HIV-1 gp120 antibody PG9, primary screen, biochemical, TR-FRET; HIV-1 gp120 / PG9 antibody interaction; TR-FRET gp120-PG9 antibody binding; inhibition, % at 6.7 µM; 0.43% of 360,000 active; AID 624416, 2012; in the data active = inhibition above about 8.5%
Hits are given with their value; i = inactive; nt = no result given.

SMILES	V-ATPase pH	NPR1 activator	Rev-erbA mod	GC-B act	PG9 Ab binder
Cc1ccc(N2C(=O)c3cccc([N+](=O)[O-])c3C2=O)cc1C	i	71.8	i	i	i
CC(=O)Nc1nnc(CCS(=O)(=O)c2ccc(C)cc2)s1	23	i	i	i	i
CCOC(=O)CC[C@H]1CC[C@]2(CCCN(Cc3ccccc3)C2)O1	nt	i	i	i	nt
COc1ccc(/C(O)=C2/C(=O)C(=O)N(c3ccccn3)C2c2ccc(OC)cc2)cc1 (stereo unspecified)	i	i	i	i	i
Nc1ccccc1-c1nc2ccccc2[nH]1	i	i	i	i	i
CCN(CC)c1ncnc2c1cnn2Cc1ccc(C)cc1	i	i	i	38	i
CCOc1ccc(NC(=O)CN2CCCN(c3ccc(OC)cc3)CC2)cc1	nt	i	i	i	nt
COc1ccccc1/C=C/C=N/Nc1cccc(C(=O)O)c1	i	54	i	i	i
O=C(CCN1C(=O)C2C3C=CC(C4CC34)C2C1=O)Oc1ccc(Br)cc1 (stereo unspecified)	13	i	i	i	i
Cc1ccc(Nc2c(-c3ccco3)nc3nc(C)cc(C)n23)cc1	i	68	i	i	i
C[N+](C)(C)CCOP(=O)([O-])OP(=O)(O)OC[C@H]1OC(n2ccc(N)nc2=O)[C@H](O)[C@@H]1O (stereo partly specified)	nt	nt	i	nt	nt
CCS(=O)(=O)c1ncc(Cl)c(C(=O)Nc2ccc(S(=O)(=O)N3CCCC(C)C3)cc2)n1 (stereo unspecified)	i	43.5	i	41.4	i
COCCCOc1cc(NCc2ccccc2)c2ncn(C(C)C)c2c1	i	i	i	i	i
c1cncc(-c2nc(NCc3ccc4c(c3)OCO4)c3ccccc3n2)c1	i	53	i	59	i
CCOc1ccc(S(=O)(=O)N(C)C)cc1-c1nc2c(C(C)(C)C)nn(C)c2c(=O)[nH]1	i	58	i	68	i
CC(=O)Nc1cc(-c2ccccc2Cl)cn2c(-c3ccc(S(C)(=O)=O)cc3)cnc12	nt	i	i	43	i
COc1ccc(-c2cc(C)nc3c(-c4ccccc4)cnn23)cc1	100	i	i	i	i
COc1ccccc1CNC(=O)Cc1c[nH]c2ccccc12	13	i	i	i	i
O=C(Cn1nnc(-c2ccccc2F)n1)Nc1ccc(F)cc1F	nt	i	i	i	nt
Cc1cccc(OC(=O)c2sc(Cl)nc2C)c1	i	56	i	i	i
CCNc1nc(NCC)nc(N(C#N)C(C)C)n1	i	i	i	i	i
O=S(=O)(O)c1ccccc1O	nt	nt	i	nt	nt
COP(=O)(O)C(Cc1ccccc1)NC(=O)OCc1ccccc1 (stereo unspecified)	nt	i	i	i	nt
CC(C)CCNc1nc(-c2ccco2)c2c(c1C#N)CCCC2	i	i	i	36	i
COc1ccc(CCn2c(SCC(=O)Nc3cc(C)on3)nc3ccccc3c2=O)cc1OC	i	i	i	i	i
CCCCOCCCNC(=O)C[C@H]1C[C@@]2(C(=O)OC)C(=C[C@H](C3CCCC3)O[C@@H]2C)N(Cc2cccc3ccccc23)C1=O	nt	i	i	i	nt
Cn1c(=O)[nH]c(=O)c2c1nc(N1CCNCC1)n2Cc1ccccc1	i	i	i	i	i
CC(=O)N1CCN(CC(=O)Nc2ccccc2Sc2ccc(Cl)cc2)CC1	i	i	i	i	i
COC(=O)[C@H]1C[C@@]2(N3CCCC3)c3ccccc3N[C@H]2N1S(C)(=O)=O	nt	i	i	i	nt
CCN1C(=O)c2cccc3c(NC(=O)c4ccc(S(=O)(=O)N(C)C)cc4)ccc1c23	i	i	i	41.5	i
